# Source: PubChem BioAssay (Tox21)
# Results filed as inconclusive are left out. Unmarked numbers belong to inactive results. The call rests on the fitted dose curve; in most records, active means well fitted curve in the direction sought with a large enough effect in the repeat runs; inconclusive means weak or mixed curves; inactive means no such curve, though single readings can be large; an effect the other way counts as inactive or inconclusive.
# Assay: qHTS RealTime-Glo MT Cell Viability Assay in HEK293 cells - 24 hour (AID 1224886); further: top concentration of the series differs between compounds; nearly all actives have a fitted effect of over 50% in size
# Conditions: RealTime-Glo luminescence; series mostly up to 76.8 µM; activity change, negative = cytotoxicity: at the top concentration
# How it was run: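 Quantitative high-throughput screen of the Tox21 10K library in HEK293: cells and RealTime-Glo reagents plated together, compound added at 5 h, luminescence monitored through 40 h at 37 C.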
# On the % scale 0 is the no-effect control and ±100 the full control effect.
row,SMILES,"activity change, negative = cytotoxicity"
1,CCCCN=C(N)N=C(N)N,-2.02% [at 35.3 µM]
2,CN(C)CCC[C@@]1(c2ccc(F)cc2)OCc2cc(C#N)ccc21,-2.57% [at 35.3 µM]
3,O=C(O)P(=O)(O)O,9.81% [at 35.3 µM]
4,CC(=O)SCC(CC(=O)c1ccc(C)cc1)C(=O)O (stereo unspecified),2.11% [at 35.3 µM]
5,CC(C)(C)C(=O)CCc1ccc(Cl)cc1,14.6%
6,Nc1ccc(C(=O)NCC(=O)O)cc1,0.113% [at 35.3 µM]
7,NC(=O)CC[C@@H](N)C(=O)O,11.3% [at 35.3 µM]
8,C[n+]1ccccc1/C=N/O,2.78% [at 35.3 µM]
9,COc1cc2nc(N3CCN(C(=O)C4CCCO4)CC3)nc(N)c2cc1OC (stereo unspecified),-17% [at 35.3 µM]
10,COc1cnc(NS(=O)(=O)c2ccc(N)cc2)nc1,8.7% [at 35.3 µM]

# Assay: qHTS RealTime-Glo MT Cell Viability Assay in HEK293 cells - 8 hour (AID 1224887); further: top concentration of the series differs between compounds; nearly all actives have a fitted effect of over 50% in size
# Conditions: RealTime-Glo luminescence; series mostly up to 76.8 µM; activity change, negative = cytotoxicity: at the top concentration
# How it was run: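 Nonlytic bioluminescent viability monitoring. HEK293 at 600 cells/well with reagent; 5 h settle; compound transfer by pintool; plates held at 37 C and read at set time points.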
row,SMILES,"activity change, negative = cytotoxicity"
1,N=C(N)S(=O)O,28.9%
2,CC[C@@]1(c2ccccc2)NC(=O)N(C)C1=O,25.6% [at 35.3 µM]
3,CC(=O)Oc1ccc(C(C)=O)cc1,-5.54%
4,Cc1ccc(N)nc1,5.69%
5,CCCOc1ccc(C(=O)OCCN(CC)CC)cc1N,-5.05% [at 35.3 µM]
6,CCCCCCC(O)CO (stereo unspecified),3.69%
7,CC(=O)OC/C=C(/C)CCC=C(C)C,8.4%
8,CC(C)(C)OC(=O)c1ccccc1C(=O)O,6.86%
9,CC1=C(O)C(=O)CO1,4.72%
10,O=C(O)Cc1ccccc1Oc1ccc(Cl)cc1Cl,4.84% [at 35.3 µM]
11,O=c1c(O)c(O)c1=O,2.85%
12,NCC1CCC(C(=O)Oc2ccc(CCC(=O)O)cc2)CC1 (stereo unspecified),22.3% [at 35.3 µM]
13,Cc1cc(=O)oc2cc(O[C@@H]3SC[C@@H](O)[C@H](O)[C@H]3O)ccc12,0.539% [at 35.3 µM]
14,CO/N=C(\C(=O)O)c1csc(NC(=O)CCl)n1,6.26% [at 35.3 µM]
15,C=CCN1CCc2nc(N)sc2CC1,12% [at 35.3 µM]
16,COc1ccc2cc(CCC(C)=O)ccc2c1,-8.94% [at 35.3 µM]
17,CCCCCCCCC1CO1 (stereo unspecified),-2.17%
18,Cc1nc2ccc(Cl)cc2[nH]1,0.683%
19,CC(C)c1cc(C(C)C)cc(C(C)C)c1,-1.88%

row,SMILES,"activity change, negative = cytotoxicity"
1,COC(=O)c1ccc(NC(C)=O)cc1OC,1.13% [at 35.3 µM]
2,O=S(=O)(O)c1ccc(Cl)cc1,12.9%
3,C=COCCCCO,15.4%
4,C/C(=N\O)c1ccc(OCC(=O)N2CCCCC2)cc1,-12.2% [at 35.3 µM]
5,Cc1cccc(N)n1,-1.96%
6,CCCCCCCCCCCC(C)=O,5.2%
7,CN(C)CCc1c[nH]c2ccc(C[C@H]3COC(=O)N3)cc12,2.37% [at 35.3 µM]
8,CC(=O)/C=C/C=C1/C2CCC(C2)C1(C)C (stereo unspecified),-19.1% [at 35.3 µM]
9,Cc1ccc(O)c([N+](=O)[O-])c1,-2.09%
10,CCCCN=C(N)N=C(N)N,6.72% [at 35.3 µM]
11,CN(C)CCC[C@@]1(c2ccc(F)cc2)OCc2cc(C#N)ccc21,9.52% [at 35.3 µM]
12,O=C(O)P(=O)(O)O,1.63% [at 35.3 µM]
13,CC(=O)SCC(CC(=O)c1ccc(C)cc1)C(=O)O (stereo unspecified),8.06% [at 35.3 µM]
14,CC(C)(C)C(=O)CCc1ccc(Cl)cc1,8.16%
15,Nc1ccc(C(=O)NCC(=O)O)cc1,-1.15% [at 35.3 µM]
16,NC(=O)CC[C@@H](N)C(=O)O,-0.102% [at 35.3 µM]
17,C[n+]1ccccc1/C=N/O,1.7% [at 35.3 µM]
18,COc1cc2nc(N3CCN(C(=O)C4CCCO4)CC3)nc(N)c2cc1OC (stereo unspecified),-13.2% [at 35.3 µM]
19,COc1cnc(NS(=O)(=O)c2ccc(N)cc2)nc1,11.9% [at 35.3 µM]

# Assay: A CellTox Green Cytotoxicity Assay to monitor cytotoxicity in HEK293 cells - 16 hour (AID 1224888); further: nearly all actives have a fitted effect of over 35% in size
# Conditions: CellTox Green fluorescence; series mostly up to 76.8 µM; activity change: at the top concentration
# How it was run: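 Cytotoxicity was tracked continuously in HEK293 cells by a DNA-binding dye excluded from viable cells. Compounds were transferred in DMSO 5 h after seeding; fluorescence was recorded at intervals up to 40 h.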
row,SMILES,activity change
1,N=C(N)S(=O)O,-16.4%
2,CC[C@@]1(c2ccccc2)NC(=O)N(C)C1=O,"-0.358% [at 35.3 µM, active compounds read high]"
3,CC(=O)Oc1ccc(C(C)=O)cc1,7.56%
4,Cc1ccc(N)nc1,-4.84%
5,CCCOc1ccc(C(=O)OCCN(CC)CC)cc1N,"-0.137% [at 35.3 µM, active compounds read high]"
6,CCCCCCC(O)CO (stereo unspecified),-17.5%
7,CC(=O)OC/C=C(/C)CCC=C(C)C,6.76%
8,CC(C)(C)OC(=O)c1ccccc1C(=O)O,-9.24%
9,CC1=C(O)C(=O)CO1,-1.29%
10,O=C(O)Cc1ccccc1Oc1ccc(Cl)cc1Cl,"2.96% [at 35.3 µM, active compounds read high]"
11,O=c1c(O)c(O)c1=O,-0.0351%
12,NCC1CCC(C(=O)Oc2ccc(CCC(=O)O)cc2)CC1 (stereo unspecified),"1.04% [at 35.3 µM, active compounds read high]"
13,Cc1cc(=O)oc2cc(O[C@@H]3SC[C@@H](O)[C@H](O)[C@H]3O)ccc12,"-13.9% [at 35.3 µM, active compounds read high]"
14,CO/N=C(\C(=O)O)c1csc(NC(=O)CCl)n1,"-4.6% [at 35.3 µM, active compounds read high]"
15,C=CCN1CCc2nc(N)sc2CC1,"-1.26% [at 35.3 µM, active compounds read high]"
16,COc1ccc2cc(CCC(C)=O)ccc2c1,"0.809% [at 35.3 µM, active compounds read high]"
17,CCCCCCCCC1CO1 (stereo unspecified),-2.69%
18,Cc1nc2ccc(Cl)cc2[nH]1,1.35%
19,CC(C)c1cc(C(C)C)cc(C(C)C)c1,0.0389%

row,SMILES,activity change
1,COC(=O)c1ccc(NC(C)=O)cc1OC,"-5.06% [at 35.3 µM, active compounds read high]"
2,O=S(=O)(O)c1ccc(Cl)cc1,0.0127%
3,C=COCCCCO,-9.29%
4,C/C(=N\O)c1ccc(OCC(=O)N2CCCCC2)cc1,"-1.31% [at 35.3 µM, active compounds read high]"
5,Cc1cccc(N)n1,0.0225%
6,CCCCCCCCCCCC(C)=O,-9.29%
7,CN(C)CCc1c[nH]c2ccc(C[C@H]3COC(=O)N3)cc12,"7.9% [at 35.3 µM, active compounds read high]"
8,CC(=O)/C=C/C=C1/C2CCC(C2)C1(C)C (stereo unspecified),"15.6% [at 35.3 µM, active compounds read high]"
9,Cc1ccc(O)c([N+](=O)[O-])c1,0.399%
10,CCCCN=C(N)N=C(N)N,"-10.6% [at 35.3 µM, active compounds read high]"
11,CN(C)CCC[C@@]1(c2ccc(F)cc2)OCc2cc(C#N)ccc21,"1.01% [at 35.3 µM, active compounds read high]"
12,O=C(O)P(=O)(O)O,"-0.416% [at 35.3 µM, active compounds read high]"
13,CC(=O)SCC(CC(=O)c1ccc(C)cc1)C(=O)O (stereo unspecified),"0.438% [at 35.3 µM, active compounds read high]"
14,CC(C)(C)C(=O)CCc1ccc(Cl)cc1,8.89%
15,Nc1ccc(C(=O)NCC(=O)O)cc1,"-12.6% [at 35.3 µM, active compounds read high]"
16,NC(=O)CC[C@@H](N)C(=O)O,"0.993% [at 35.3 µM, active compounds read high]"
17,C[n+]1ccccc1/C=N/O,"-1.31% [at 35.3 µM, active compounds read high]"
18,COc1cc2nc(N3CCN(C(=O)C4CCCO4)CC3)nc(N)c2cc1OC (stereo unspecified),"-3.13% [at 35.3 µM, active compounds read high]"
19,COc1cnc(NS(=O)(=O)c2ccc(N)cc2)nc1,"14.3% [at 35.3 µM, active compounds read high]"
